Screens from PubChem BioAssay.
Compounds with a hit are over-represented: about 2.4% of the library has one in this group of screens.
WRN inhibitor: blocks human WRN helicase. Q14191. WRN helicase unwinding, fluorescent forked duplex, kinetic. Potency, µM (doses to about 114 µM), for inactives: at the highest dose activity change, negative = inhibition, usual class: inhibitors. actives 0.46% (n = 360,000). AID 651768; note: % is set by controls: 0 for no effect and ±100 for the full control effect; nearly all actives have a fitted effect of over 55% in size
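Primary qHTS, 1536-well format. 20 nM WRN + compound, 15 min RT; start with 100 nM forked fluorophore/quencher duplex, 2 mM ATP (final); kinetic read ex 525/em 598 nm.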
Pol iota inh: DNA polymerase iota (human) inhibition; Q9UNA4; Pol iota fluorescent replication assay, 10 min; Potency, µM (series often up to 115 µM), for inactives: at the top dose activity, negative = inhibition, most hits filed as inhibitors; actives 1% (n = 390,000); AID 588590
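Fluorescent replication assay read twice, at 0 min and 10 min after adding 50 nM (final) substrate. Enzyme (10 nM) and compounds were first incubated 15 min at room temperature; enzyme-free buffer wells were negative controls.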
POLK inh: blocks human DNA polymerase kappa activity. AID 588579. purified Pol kappa, fluorescent DNA synthesis assay, 10 min. Potency, µM (top dose mostly 107 µM), inactives show at the top dose activity, negative = inhibition, hits mostly inhibitors. actives 0.53% (n = 400,000). Q9UBT6; note: % is set by controls: 0 for no effect and ±100 for the full control effect
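Inhibition of 10 nM Pol kappa is measured by a fluorescent read-out at 0 and 10 min following addition of 50 nM substrate (final), with a 15-min room-temperature compound preincubation.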
Pol beta inh: inhibitors of human DNA polymerase beta; Pol beta primer extension/strand displacement, fluorescence kinetic; actives 1.3% (n = 340,000); Potency, µM (top dose mostly 114 µM), for the others: at the highest dose activity change, negative = inhibition, most hits filed as inhibitors; AID 485314; P06746; note: % is set by controls: 0 for no effect and ±100 for the full control effect
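Values derive from four-parameter Hill fits of normalized kinetic data: reads at 0 and 10 min following addition of 50 nM substrate to 10 nM Pol beta preincubated 15 min with compound.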
POLH inh: blocks human DNA polymerase eta activity | Potency, µM (top dose mostly 114 µM), without a hit: at the top dose activity change, negative = inhibition, actives largely listed as inhibitors | recombinant Pol eta, fluorescent DNA replication assay | actives 1.2% (n = 390,000); note: % is set by controls: 0 for no effect and ±100 for the full control effect
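Pol eta at 10 nM preincubated with compounds 15 min at room temperature; reaction started with fluorescent substrate (50 nM final) and read kinetically at 0 and 10 min.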
FEN1 inh: inhibitors of human flap endonuclease 1 | P39748 | Recombinant FEN1 flap cleavage, fluorescence, 15 min | Potency, µM (top dose mostly 114 µM), for inactives: at the top dose activity change, negative = inhibition, usual class: inhibitors | actives 0.35% (n = 390,000); note: % is set by controls: 0 for no effect and ±100 for the full control effect; nearly all actives have a fitted effect of over 65% in size
Target sequence (P39748 whole entry, looked up): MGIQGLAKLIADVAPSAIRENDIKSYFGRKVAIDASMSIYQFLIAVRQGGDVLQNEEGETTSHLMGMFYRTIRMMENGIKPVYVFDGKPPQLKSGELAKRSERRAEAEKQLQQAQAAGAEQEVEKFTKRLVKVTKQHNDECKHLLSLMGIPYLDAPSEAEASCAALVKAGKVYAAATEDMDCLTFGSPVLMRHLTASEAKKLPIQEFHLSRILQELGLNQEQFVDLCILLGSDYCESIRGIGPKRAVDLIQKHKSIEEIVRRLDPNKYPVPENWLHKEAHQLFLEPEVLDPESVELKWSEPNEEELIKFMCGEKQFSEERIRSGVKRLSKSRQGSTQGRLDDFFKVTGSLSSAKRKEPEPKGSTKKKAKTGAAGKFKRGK
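Enzyme 10 nM, 15 min RT preincubation with compound; start with substrate 50 nM final; reads at 0 and 15 min; qHTS titration, four-parameter Hill fit.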
* hit, by the source's call; u = inconclusive; x = no result shown; [ ] = remark or other dose. Calls come from the whole dose curve; as a rule, active = well fitted curve in the direction sought with a large enough effect; inconclusive = small, poorly fitted or top-dose-only effect, or another doubt; inactive = no such curve, though single readings can be large; an effect the other way counts as inactive or inconclusive. Potency is the fitted concentration of half-maximal effect.

SMILES | WRN inhibitor | Pol iota inh | POLK inh | Pol beta inh | POLH inh | FEN1 inh
CC[n+]1c(/C=C/N(C)c2ccccc2)oc2ccc(Cl)cc21 | -10% | 4% | -26% | -11% | -17% | 3%
Cc1cc(C)cc(C(=O)N2CC(=O)Nc3ccc(C)cc3C2c2ccccc2)c1 (centres undefined) | x | 17% | 2% | 5% | u | -14%
CCC(C(=O)NCCc1ccc(OC)c(OC)c1)n1nc(C)c2sc3ccccc3c2c1=O (centres undefined) | x | u | -15% | u | -11% | -5%
CS(=O)(=O)N(CC(=O)NCCSCc1ccccc1)c1ccccc1F | -5% | 34% | -7% | 2% | -18% | -4%
CSCC[C@H](NC(=O)[C@H](CC(C)C)NC(=O)CNC(=O)[C@H](Cc1ccc(O)cc1)NC(=O)[C@H](Cc1ccccc1)NC(=O)[C@H](CCCCN)NC(=O)[C@H](CC(N)=O)NC(=O)[C@@H]1CCCN1C(=O)[C@H](CC(=O)O)NC(=O)[C@H](C)NC(=O)[C@@H]1CCC(=O)N1)C(N)=O | x | x | 13%[60.1 µM] | x | x | x
CCN=C1SC(C(=O)Nc2cc(Cl)cc(Cl)c2)CC(=O)N1CC (centres undefined) | 3% | 116% | -2% | -23% | -2% | 5%
CCOC(=O)c1ccc(N=c2ssnc2Cl)cc1 | 22µM* | 37% | 4% | 7% | -3% | u
Nc1c(C(=O)OCC(=O)Nc2cccc([N+](=O)[O-])c2)[nH]c(=O)[nH]c1=O | u | u | -32% | x | 25µM* | u
COc1ccccc1NC(=O)CCNS(=O)(=O)c1ccc2[nH]c(=O)oc2c1 | -14% | u | u | -10% | 25µM* | -21%
COc1cc2nc(N3CCN(C)CC3)nc(NC3CC3)c2cc1OC | x | 20% | -3% | x | x | -20%
CC(=O)c1cccc(NS(=O)(=O)c2cc(-c3onc(C)c3C)ccc2C)c1 | x | 9% | -15% | u | -5% | 6%
Cc1c2cnn(CC(=O)NCc3ccc(Cl)cc3)c(=O)c2c(C)n1Cc1ccc(F)cc1 | x | 1% | -7% | u | -11% | 16%
O=C(NCc1ccco1)c1ccc(Cn2c(=S)[nH]c3ccccc3c2=O)cc1 | -28% | 95% | -30% | 20µM* | u | -17%
O=S1(=O)C2CC3CCC2(CN1Cc1cccc(F)c1)O3 (centres undefined) | x | 9% | 4% | x | x | -3%
CCc1c(C)nc2cc(-c3cccc(Br)c3)[nH]n2c1=O | -27% | 6% | 4% | 25µM* | -28% | -9%
CCN(CC)CC(=O)Nc1cccc2c1C(=O)c1ccccc1C2=O | 4% | u | 3%[60.1 µM] | 5% | 1% | -6%
CC(C)=CCc1c(O)cc2oc3c(CC=C(C)C)c(O)c(O)c(CC=C(C)C)c3c(=O)c2c1O | -7%[11.6 µM] | u | 79µM* | 45µM* | 40µM* | -35%
Cc1ccc(C)c(N2CCN(C(=O)Cn3cnc4sc(C)c(S(=O)(=O)N5CCN(c6ncccn6)CC5)c4c3=O)CC2)c1 | x | 4% | -9% | -19% | -17% | 12%
O=C(CSc1nnc(SCC(=O)c2ccco2)s1)c1ccco1 | u | u | u | 32µM* | 16µM* | -9%
O=C(/C=C/c1ccccc1)Nc1cc(NC(=O)/C=C/c2ccccc2)cc(C(=O)O)c1 | -7%[11.6 µM] | 12% | -3% | -22% | 50µM* | u
Cc1ccc(NC(=O)C2=C(c3ccccc3)S(=O)(=O)CCS2(=O)=O)cc1 | 22µM* | u | -8% | 6% | -7% | 1%
COc1ccc2cc(/C=C3\SC(=S)NC3=O)c(N3CCOCC3)nc2c1 | -7%[11.6 µM] | -6% | -25% | u | 20µM* | u
COc1ccc(-c2nc3cnc(OC)nc3n(CCc3ccccc3)c2=O)cc1 | x | x | -2%[60.1 µM] | x | x | x
O=C(NN=C1c2ccccc2-c2ccccc21)c1ccccc1Br | -3% | u | -4% | 0.28µM* | -5% | 0%
CCC(=O)Nc1cc2c(cc1C(=O)c1ccccc1)OCCO2 | -11% | 11% | -7% | 79µM* | -8% | -8%
CN(C)CCCn1cc(C2=C(c3c[nH]c4ccccc34)C(=O)NC2=O)c2ccccc21 | x | x | -13%[19.4 µM] | x | x | x
COc1ccc(-n2c(SCC(=O)NCc3ccco3)nc3sc4c(c3c2=O)CCN(C)C4)cc1 | 7%[11.6 µM] | 32µM* | -24% | u | u | -2%
